gsp ag: gsp mutant agonism | 340,000 compounds, 0.13% hits | gsp mutant cells, cAMP HTRF, 30 min | Potency, µM (highest dose often 76.9 µM), for inactives: at the top dose activation (cAMP increase), usual class: activators | AID 624287; active = well fitted activation curve with a large enough effect; inconclusive = small, poorly fitted or top-dose-only effect, or another doubt; inactive = no such curve, though single readings can be large or run the other way; cell line not stated here;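 also: phosphodiesterase inhibitor Ro 20-1724 added with compounds to block cAMP breakdown; potency is read from the fitted curve at half-maximal effect; nearly all actives have a fitted effect of over 60% in size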
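Cells stably selected in G418 were plated at 2000/well, grown 16-24 hr, then given compounds in DMSO with the PDE inhibitor […] (300 uM solution added) for 30 min at 37C; cAMP was read by HTRF.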
RXFP1 ag: RXFP1 (human) receptor agonism; Q9HBX9; HEK293T-RXFP1 cAMP TR-FRET, 30 min; response scale: percent of porcine relaxin response, buffer zero; Potency, µM (series often up to 57.5 µM), inactives show at the top dose activation, hits mostly activators; 370,000 compounds, 0.3% hits; AID 2676; active = well fitted activation curve with a large enough effect; inconclusive = small, poorly fitted or top-dose-only effect; also: potency is read from the fitted curve at half-maximal effect; % is scaled to controls: 0 for no effect and ±100 for the full control effect; nearly all actives have a fitted effect of over 60% in size
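HEK293 cells stably expressing RXFP1, treated 30 min at 37C with compounds plus PDE4 inhibitor Ro 20174; cAMP measured by HTRF TR-FRET. Normalized to buffer and 29 nM porcine relaxin; EC50 by Hill fit.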
pAkt inh: Akt phosphorylation inhibition. Neuro2A IGF-stimulated pAkt S473 HTRF, 20 min; stronger effect = lower value. activity change, % for hits at 50 µM. 360,000 compounds, 0.32% hits; in the data active = activity change below about -80%; inconclusive = mostly about -51% to -80%; also: % is scaled to controls: 0 for no effect and ±100 for the full control effect
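Neuro2A cells (4,500/well, DMEM with 0.5% FBS) were treated with compound at a single 50 µM final concentration, stimulated with 6 nM IGF for 20 min at 37 °C, and lysed. Phospho-Akt Ser473 was read by HTRF as 665/615 ratio ×10^4.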
RXFP1 antag: RXFP1 (human) relaxin receptor antagonism; HEK293-RXFP1, relaxin-stimulated cAMP HTRF, 30 min; stronger effect = lower value; activity change, negative = inhibition, % at 57.5 µM; Q9HBX9; 350,000 compounds, 0.59% hits;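 active = activity change of -60% or lower, but not beyond a set lower limit; inconclusive = change between -60% and -40%, or beyond the set limit; inactive = change above -40%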; also: % is scaled to controls: 0 for no effect and ±100 for the full control effect
gsp antag: gsp mutant antagonism | gsp-mutant cells, cAMP HTRF, 30 min | Potency, µM (titrated, usually from 76.9 µM), inactives show at the highest dose activity change, negative = inhibition, usual class: inhibitors | 340,000 compounds, 0.4% hits; calls by dose curve; cell line not stated here;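 also: intracellular cAMP measured with PDE inhibitor Ro 20-1724 present during compound exposure; potency is read from the fitted curve at half-maximal effect; % is scaled to controls: 0 for no effect and ±100 for the full control effect; nearly all actives have a fitted effect of over 65% in size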
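Cells in G418 medium, seeded 16-24 h, 37C; buffer exchange to DPBS + 1 mM CaCl2, 0.5 mM MgCl2, 0.05% BSA; cpds in DMSO + […] (300 uM stock), 30 min 37C; HTRF cAMP detection.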
Numbers without * were called inactive; i = inactive; ? = inconclusive; . = no result given; [ ] = dose if it differs, or a comment. This is a sample that favours compounds with a hit; in the whole collection about 1.2% have one here.

SMILES	gsp ag	RXFP1 ag	pAkt inh	RXFP1 antag	gsp antag
COc1ccccc1N(CC(=O)Nc1ccc2c(c1)OCO2)S(=O)(=O)c1ccc(C)cc1	.	1%	.	.	.
Cc1ccc(OCCSCc2nc3ccccc3[nH]2)cc1	-2%	1%	-98%*	-4	-24%
CN(C(=O)COC(=O)c1ccc2c(c1)NC(=O)CS2)C1CCS(=O)(=O)C1 (configuration not stated)	-5%	1%	-108%*	-8	7%
Cn1c(=O)c2c(ncn2CC(=O)OCC(=O)c2ccc(F)c(F)c2)n(C)c1=O	-32%	2%	i	-20	5%
CCOc1cccc2sc(NC(=O)c3ccc(S(=O)(=O)N4CCCCC4C)cc3)nc12 (configuration not stated)	.	1%	.	8	.
CC1=NN(c2ccc(C)cc2)C(=O)/C1=C\C=C\c1ccccc1	-3%[15.4 µM]	1%	i	-37	11%
O=C(CN1CCCc2ccccc21)N/N=C/c1c(O)ccc2ccccc12	-10%	0%	i	-61*	?
O=C1C=CC(=O)c2c(O)c(N3CCN(CCOCCO)CC3)c(Br)c(O)c21	?	.	i	-105*	25µM*
Nc1cc(=O)nc(SCC(=O)Nc2ccccc2)n1-c1ccccc1	-2%[15.4 µM]	1%	i	-10	15%
O=S(=O)(c1ccc(Nc2ccc(-c3ccc4c(c3)OCCO4)nn2)cc1)N1CCCC1	-74%	0%	i	0	2%
Nn1c(SCC(=O)Nc2ccc(S(=O)(=O)N3CCCC3)cc2)nnc1C(F)(F)F	4%	0%	-107%*	6	7%
O=C(Nc1cccc(Cl)c1Cl)c1snnc1-c1ccccc1	-28%	4%	i	-8	-9%
O=C(COC(=O)/C=C/c1ccc([N+](=O)[O-])cc1)Nc1ccc2[nH]c(=O)[nH]c2c1	0%	0%	i	-69*	2%
Cc1ccc(-c2nn(-c3ccccc3)cc2/C=N/NC(=O)c2ccc(Br)o2)cc1	0%	3%	i	-9	32µM*
O=C(CN1C(=O)CNC1=O)Nc1cccc(C(F)(F)F)c1	-26%	1%	-101%*	-20	5%
O=c1c(N2CCc3ccccc3C2)csc2ccc(F)cc12	.	1%	.	-4	.
O=C(Nc1nc2c(s1)CCCC2)c1ccc2ncsc2c1	2%	2%	i	.	?
O=C(c1ccccc1)c1cc(Cl)ccc1N1C(=O)C=CC1=O	0%	0%	i	-63*	16%
O=C(COC(=O)c1cccs1)c1ccccc1	2%	1%	-127%*	-4	7%
Cc1cc(OC(C)C(=O)N(Cc2ccco2)Cc2ccco2)cc(C)c1Cl (configuration not stated)	.	0%	.	-88*	.
COc1ccc(NC(=O)c2cc(-c3ccccc3)nc3c2cnn3C(C)C)cc1	17%	2%	i	-16	28µM*
COc1cc(NC(=O)CCS(=O)(=O)c2ccc3c(c2)CC(=O)N3C)cc(OC)c1OC	.	1%	.	.	.
CC(=O)/C=C1/C(=O)Nc2ccccc21	-5%	-1%	i	-73*	-27%
Cc1ccc(NC(=O)c2ccccc2)cc1	26%	4%	i	6	4%
O=C(c1cccn1-c1nnc(N2CCCC2)s1)N1CCN(c2ccccc2)CC1	.	5%	.	2	.
SMILES	gsp ag	RXFP1 ag	pAkt inh	RXFP1 antag	gsp antag
CCCNc1nc(Nc2ccc(C)cc2)nc(N2CCCC2)n1	16%	0%	i	-38	32µM*
Cc1cc(S(=O)(=O)N2CCN(c3ccccn3)CC2)ccc1F	?	0%	i	-1	-11%
COc1cccc(NC(=O)Nc2ccc3nc(N4CCN(C)CC4)cc(C)c3c2)c1	.	4%	.	-31	.
Clc1cccc(-n2ncc3c(NC4CCCCC4)ncnc32)c1	.	9%	.	-70*	.
O=C(COC(=O)/C=C/c1ccc([N+](=O)[O-])cc1)Nc1ccc(F)cc1	14%	-1%	i	1	6%
CCC1(c2cnc[nH]2)Cc2ccccc2C1	.	.	.	-2	.
COc1ccc(CNC(=O)c2sc3nc4n(c(=O)c3c2C)CCCCC4)cc1	.	11%	.	-5	.
CCOC(=O)c1ccc(NC(=O)C(=O)NCC2CCCO2)cc1 (configuration not stated)	0%	2%	-108%*	-9	2%[15.4 µM]
CCN(CC)CCCNC(=O)CSc1nc(-c2ccc(OC)cc2)cc(C(F)(F)F)n1	.	-4%	.	-6	.

Screening data as filed in PubChem.
